Results: PubChem BioAssay (EPA / NIEHS)
Values joined by “and” are separate entries in the source; they are usually repeats but may differ in a detail not shown here. Equal entries are not always repeated. The source holds several records for some structures; these can differ, active in one and inactive in another. Active and inactive are the calls of the source. The calls were made as follows: active = hit-call score of the fitted dose curve at least 0.9, where 1 is the maximum; inactive = score below 0.9.

Tests used:
[1] = biological target: Transcription factor E2F1 (Homo sapiens) (UniProt Q01094); experiment: ATG_E2F_CIS: Attagene CIS-FACTORIAL HepG2 Assay for human E2F Transcription Factor 1 (AID 2282935); settings: HepG2 Attagene cis-reporter, E2F reporter RNA transcripts; actives raise or lower the signal
Chain of Transcription factor E2F1 (Homo sapiens) (Q01094 whole entry, looked up): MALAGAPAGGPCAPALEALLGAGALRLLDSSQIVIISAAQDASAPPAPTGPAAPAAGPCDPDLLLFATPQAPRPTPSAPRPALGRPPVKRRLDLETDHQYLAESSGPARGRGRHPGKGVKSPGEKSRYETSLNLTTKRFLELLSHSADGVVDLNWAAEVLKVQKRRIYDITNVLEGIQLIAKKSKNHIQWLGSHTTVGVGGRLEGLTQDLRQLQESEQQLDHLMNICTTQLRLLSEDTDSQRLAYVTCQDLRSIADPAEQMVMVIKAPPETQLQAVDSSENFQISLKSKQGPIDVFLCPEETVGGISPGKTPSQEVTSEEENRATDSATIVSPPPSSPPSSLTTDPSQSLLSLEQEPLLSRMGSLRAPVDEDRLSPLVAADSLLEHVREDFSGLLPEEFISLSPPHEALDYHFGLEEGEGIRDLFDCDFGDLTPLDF
Procedure, shortened: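 Cis-element reporter mRNA induction in transiently transfected HepG2, 24 h exposure. Activity fitted in both directions relative to DMSO negative control.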

[2] = ATG_E_Box_CIS: Attagene CIS-FACTORIAL HepG2 Assay for human Enhancer Box (E-box) (AID 2282936); settings: HepG2 E-box cis-reporter transcription, actives raise or lower the signal
Procedure, shortened: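 Cells: HepG2 (human liver), transient MRTU transfection. Exposure 24 h. RNA → oligo(dT) RT → PCR → 6-FAM label → HpaI → CE. Activity fitted both directions relative to DMSO.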

[3] = ATG_M_61_CIS: Attagene CIS-FACTORIAL HepG2 Assay for M61 Transcription Factor (Internal Marker) (AID 2282937); settings: HepG2 Attagene CIS-FACTORIAL M61 internal marker reporter; actives raise or lower the signal
Procedure, shortened: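 This endpoint serves as an internal background control within a multiplexed HepG2 cis-reporter panel. Cells are exposed for 24 h; reporter mRNA is amplified, fluorescently labelled and sized by capillary electrophoresis, with DMSO as negative control.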

[4] = ATG_EGR_CIS: Attagene CIS-FACTORIAL HepG2 Assay for human Early Growth Response 1 (EGR1) (AID 2282938); settings: HepG2 Attagene CIS-FACTORIAL EGR reporter mRNA; actives raise or lower the signal
Procedure, shortened: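 HepG2, transient MRTU transfection (cis promoters), 24 h compound. RNA → RT (oligo-dT) → PCR → 6-FAM labelling → HpaI cut → CE fluorescence. Bidirectional fit, DMSO baseline.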

[5] = ATG_M_19_CIS: Attagene CIS-FACTORIAL HepG2 Assay for M19 Transcription Factor (Internal Marker) (AID 2282939); settings: HepG2 Attagene CIS-FACTORIAL M19 internal marker reporter; actives raise or lower the signal
Procedure, shortened: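 Internal marker readout, fitted in both directions against DMSO, from HepG2 cells carrying transfected cis-element reporter constructs; RT-PCR and capillary electrophoresis of reporter mRNA after 24 h exposure.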

[6] = ATG_ERE_CIS: Attagene CIS-FACTORIAL HepG2 Assay for Estrogen Response Element (ERE) (AID 2282940); settings: HepG2 ERE cis-reporter, Attagene RNA transcript; actives raise or lower the signal
Procedure, shortened: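 After 24 h compound treatment, RNA from transfected HepG2 cells was reverse-transcribed, reporter cDNA PCR-amplified, FAM-labelled, HpaI-cut and resolved by capillary electrophoresis. ERE-driven cis reporter transcripts reflect endogenous factors; gain or loss scored against DMSO.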

[7] = ATG_Ets_CIS: Attagene CIS-FACTORIAL HepG2 Assay for human Erythroblast Transformation Specific (ETS) (AID 2282941); settings: HepG2 ETS cis-reporter transcription, actives raise or lower the signal
Procedure, shortened: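 Human HepG2 hepatoma cells were transiently transfected with promoter-driven reporter constructs and treated for 24 hours. Reporter transcripts were quantified by RT-PCR with fluorescent primer extension; bidirectional curve fitting used DMSO as reference.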

[8] = biological target: Hepatocyte nuclear factor 3-beta (Homo sapiens) (UniProt Q9Y261); experiment: ATG_FoxA2_CIS: Attagene CIS-FACTORIAL HepG2 Assay for human Forkhead box A2 (FOXA2) (AID 2282942); settings: HepG2 cis-reporter transcription factor activity, 24 h; actives raise or lower the signal
Chain of Hepatocyte nuclear factor 3-beta (Homo sapiens) (Q9Y261 whole entry, looked up): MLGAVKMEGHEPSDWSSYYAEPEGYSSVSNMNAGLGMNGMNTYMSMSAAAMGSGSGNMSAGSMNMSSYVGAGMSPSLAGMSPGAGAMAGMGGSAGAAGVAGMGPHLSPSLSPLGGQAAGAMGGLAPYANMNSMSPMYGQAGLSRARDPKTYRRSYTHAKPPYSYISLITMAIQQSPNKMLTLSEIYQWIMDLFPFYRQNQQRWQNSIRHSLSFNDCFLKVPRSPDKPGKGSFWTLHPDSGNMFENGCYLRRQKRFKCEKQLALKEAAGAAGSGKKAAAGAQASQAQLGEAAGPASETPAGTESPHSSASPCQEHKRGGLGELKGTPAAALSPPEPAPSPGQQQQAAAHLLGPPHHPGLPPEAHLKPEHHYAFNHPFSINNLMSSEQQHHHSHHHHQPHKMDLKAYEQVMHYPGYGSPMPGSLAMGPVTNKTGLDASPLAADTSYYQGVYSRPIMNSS
Procedure, shortened: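 Cells: HepG2, transient multiplex reporter transfection. Exposure 24 h. Detection: reporter-specific RT-PCR, fluorescent labelling, restriction digest, capillary electrophoresis. Analysis: bidirectional curve fit, DMSO as negative control.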

[9] = ATG_FoxO_CIS: Attagene CIS-FACTORIAL HepG2 Assay for human Forkhead box O (FoxO) (AID 2282943); settings: HepG2 Attagene cis-reporter, FoxO element, mRNA; actives raise or lower the signal
Procedure, shortened: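 Human hepatoma HepG2 cells carry transiently introduced reporter transcription units controlled by cis promoter elements. Chemical treatment lasted 24 h, and mRNA signal was compared with DMSO.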

[10] = ATG_GATA_CIS: Attagene CIS-FACTORIAL HepG2 Assay for human GATA Binding Protein (AID 2282944); settings: HepG2 GATA cis-element reporter, Attagene multiplex mRNA; actives raise or lower the signal
Procedure, shortened: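 Reporter transcripts from a GATA cis-regulated unit, among multiplexed reporters in transfected HepG2 cells, were measured by RT-PCR with capillary electrophoresis after 24 h dosing. Induction or loss scored relative to DMSO.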

SMILES	outcome [1]	outcome [2]	outcome [3]	outcome [4]	outcome [5]	outcome [6]	outcome [7]	outcome [8]	outcome [9]	outcome [10]	AC50 [2]	AC50 [4]	AC50 [6]	AC50 [7]	AC50 [8]	AC50 [1]
c1ccc2c(c1)ccc1ccccc12	inactive	inactive	inactive	inactive	inactive	inactive	inactive	inactive	inactive	inactive	–	–	–	–	–	–
O=C(/C=C/c1ccc(O)cc1)CC(=O)/C=C/c1ccc(O)cc1	inactive	–	inactive	–	inactive	inactive	inactive	inactive	inactive	inactive	26.7 µM (active)	11.5 µM (active)	–	–	–	–
CCCOC(=O)c1ccc(O)cc1	inactive	inactive	inactive	inactive	inactive	–	inactive	inactive	inactive	inactive	–	157 µM (active)	6.06 µM (active) and 16 µM (active)	–	–	–
Nc1cccc2c(N)cccc12	inactive	inactive	inactive	inactive	inactive	inactive	inactive	inactive	inactive	inactive	–	–	–	–	–	–
OCCC(F)(F)C(F)(F)C(F)(F)C(F)(F)C(F)(F)C(F)(F)C(F)(F)C(F)(F)F	inactive	inactive	inactive	–	inactive	–	–	–	inactive	inactive	261 µM (active)	26.5 µM (active) and 150 µM (active)	9.11 µM (active) and 8.41 µM (active)	50.7 µM (active) and 150 µM (active)	51.9 µM (active) and 235 µM (active)	–
CCN(CC)CCNc1ccc(CNC=O)c2sc3ccc(OC)cc3c(=O)c12	inactive	inactive	inactive	inactive	inactive	–	–	inactive	inactive	inactive	–	–	722 nM (active)	1.42 µM (active)	–	–
CC(C)(C)c1cccc(C(C)(C)C)c1O	–	inactive	inactive	inactive	inactive	inactive	–	inactive	inactive	inactive	–	–	–	166 µM (active)	–	188 µM (active)
OC1CCCCC1	inactive	inactive	inactive	inactive	inactive	inactive	inactive	inactive	inactive	inactive	–	–	100000 nM (active)	–	–	–
CC#C[C@]1(O)CC[C@H]2[C@@H]3CCC4=CC(=O)CCC4=C3[C@@H](c3ccc(N(C)C)cc3)C[C@@]21C	inactive	inactive	inactive	–	inactive	inactive	inactive	inactive	inactive	inactive	–	9.86 µM (active) [middle of 4 runs]	–	8.92 µM (active)	58.4 µM (active)	–
